Test results: PubChem BioAssay (NCI)
This is part of a sample that, as a whole, favours compounds with a hit. Of some 79,000 tested, about 15% had one in any assay. A number with no mark means an inactive call. Active and inactive are the calls of the source. Rule as the data show it: active = growth inhibition above about 70%; inactive = the rest.

What was measured:
[1] = NCI Yeast Anticancer Drug Screen. Data for the rad50 strain (AID 155);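 also: 0% = growth of vehicle-only cultures of the same strain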; conditions: S. cerevisiae rad50 strain growth inhibition; at 50.0 µM; stronger effect = higher value
Summary of the method: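 Compounds were tested on a yeast strain with an engineered DNA damage repair alteration; the reported value is growth inhibition normalised to vehicle treatment.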

[2] = NCI Yeast Anticancer Drug Screen. Data for the mec2-1 strain (AID 157); conditions: S. cerevisiae mec2-1 strain, at 50.0 µM, stronger effect = higher value
Summary of the method: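 mec2-1 yeast strain, carrying an alteration in DNA damage repair or cell cycle control, was exposed to compounds; growth inhibition was measured relative to vehicle-treated controls.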

[3] = NCI Yeast Anticancer Drug Screen. Data for the sgs1 mgt1 strain (AID 161);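 also: 0% = growth of cultures given vehicle only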; conditions: S. cerevisiae sgs1 mgt1 strain, at 50.0 µM, stronger effect = higher value
Summary of the method: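 Growth of a repair-deficient yeast mutant was monitored after compound treatment and expressed as inhibition relative to vehicle-treated cultures.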

[4] = NCI Yeast Anticancer Drug Screen. Data for the cln2 rad14 strain (AID 165);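 also: 0% = growth equal to vehicle treated cultures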; conditions: S. cerevisiae cln2 rad14 strain, at 50.0 µM, stronger effect = higher value
Summary of the method: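 Yeast carrying cln2 and rad14 alterations (cell cycle control and DNA damage repair) were exposed to compounds. Growth inhibition was measured against vehicle-treated controls.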

[5] = NCI Yeast Anticancer Drug Screen. Data for the bub3 strain (AID 167); conditions: S. cerevisiae bub3 mutant strain, at 50.0 µM, stronger effect = higher value
Summary of the method: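 Growth of a checkpoint-deficient yeast mutant is measured after compound exposure. Values represent inhibition relative to vehicle.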

[6] = NCI Yeast Anticancer Drug Screen. Data for the mlh1 rad18 strain (AID 175); conditions: S. cerevisiae mlh1 rad18 strain growth inhibition; at 50.0 µM; stronger effect = higher value
Summary of the method: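 Growth inhibition of the yeast strain was measured after compound exposure and expressed relative to vehicle-treated controls. The strain carries defined defects in DNA damage repair.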

| SMILES | growth inhibition [1] | growth inhibition [2] | growth inhibition [3] | growth inhibition [4] | growth inhibition [5] | growth inhibition [6] |
| --- | --- | --- | --- | --- | --- | --- |
| N#CCCN(CCc1ccccn1)CN1C(=O)c2ccccc2C1=O | 10% | -4.85% | -3.75% | -7.45% | 3.25% | -13.2% |
| CCCCN(c1ccccn1)S(=O)(=O)c1ccccc1 | -2.3% | 19.8% | 19.3% | 7.6% | -3.55% | 5.75% |
| O=C1OC(c2cccc(Cl)c2)=N/C1=C\c1ccc(Cl)cc1 | 20.4% | 16.6% | 16.6% | 11.2% | 7.5% | 0.6% |
| O=CNn1cn[nH]c1=S | 1.9% | -2.65% | -17.6% | 4.25% | 8.75% | 6.95% |
| Cc1ccc2nc(-c3ccc4nc(-c5ccc(N=Nc6ccc(-c7nc8ccc(-c9nc%10ccc(C)c(S(=O)(=O)O)c%10s9)cc8s7)cc6)cc5)sc4c3)sc2c1S(=O)(=O)O | 12.7% | -13% | 21.4% | -0.3% | -3.2% | -26.9% |
| CCN(CC)CCCC(C)=O | 9.25% | 21.6% | 28.2% | 18.6% | 13% | 3.4% |
| Cc1ncnc(N)c1N | 18.3% | 14.2% | 8.95% | 26.1% | 18.1% | 2.8% |
| OCCN(CCO)c1ncnc2c1ncn2CCc1ccccc1 | 13.6% | -0.25% | 16.2% | -16% | 4.1% | -2.25% |
| NNc1cccc(Cl)n1 | 6.65% | -4.7% | -5.5% | 17.6% | -9.8% | 8.05% |
| CCOC(=O)CCC(=O)c1ccc2cc(OC)ccc2c1 | 5.55% | 25.2% | 11.8% | -36% | 34.9% | 27.1% |
| Cn1nc(-c2ccccc2)c(C(=O)/C=C/c2ccc(Cl)cc2)c(N2CCCCC2)c1=O | -30.9% | -21.9% | -36.2% | 1.75% | -22.9% | -22.2% |
| NCCN.O=C([O-])CN1CCOCC1.[OH-].[Pt+4] | 8.9% | -5.25% | -29.9% | -17.9% | -13.7% | -19.9% |
| Cc1cccc(NN)c1 | 59.6% | 32.1% | 7.45% | 30% | 23.3% | 32.9% |
| CCCCCCCCCCCC(=O)Nc1ccc(C(C)C)cc1 | 4.75% | -7.6% | -13.3% | 18.3% | 21.2% | -12.8% |
| Cc1cc(N)c(N=Cc2ccccc2[N+](=O)[O-])cc1C | 26.2% | 11.5% | 39.8% | -58.8% | 24.8% | 20.9% |
| C=C1CC(C)(Cn2c(N)nc3nc[nH]c3c2=O)OC1=O (stereo unspecified) | 11.7% | 5.95% | 11.1% | 12.9% | 14.1% | 4.8% |
| CCOC(=O)C(Nc1cccc2ccccc12)C(=O)OCC | 0.5% | 19.1% | 9.3% | -5.2% | 46.2% | 25.7% |
| Cc1ccc(Cl)cc1NC(=O)/C=C/c1ccccc1 | 3.05% | 8.4% | 6.4% | -7.35% | 10.5% | 18.6% |
| CCOC(=O)C(Br)CN1C(=O)c2ccccc2C1=O (stereo unspecified) | 5.5% | -7.1% | -5.35% | 12.6% | 42% | 13.6% |
| Cc1ccc(NCCN(C)C)c2c(=O)c3cccc(O)c3sc12 | 73.5% (active) | 35.1% | 18.2% | 26.8% | 40.4% | 65% |
| COC1=CC(=O)C(CC=C(C)C)=CC1=O | 5.65% | -9.9% | -1.2% | -62.4% | -8.9% | -3.2% |

| SMILES | growth inhibition [1] | growth inhibition [2] | growth inhibition [3] | growth inhibition [4] | growth inhibition [5] | growth inhibition [6] |
| --- | --- | --- | --- | --- | --- | --- |
| CC(C)=C1C(=O)C[C@]2(C)C[C@H]3O[C@]3(C)CC[C@@H]3O[C@@]3(C)CC[C@@H]12 | 0.3% | -8.05% | 12.6% | 14.1% | -1.65% | -66.5% |
| S=c1o[nH]c(-c2ccccc2)c1C=Nc1ccccc1 | -5.45% | 17.5% | 13.9% | 26.6% | 5.35% | 6.15% |
| O=c1[nH]c(=O)n(C2CC(O)C(CO)O2)cc1OC/C=C/Cc1ccccc1 (stereo unspecified) | -22.1% | -12.8% | 0.95% | 7.75% | -10.4% | -20.7% |
| Cc1cccc(-c2nc3sc(-c4cccc(C)n4)nc3s2)n1 | -9.7% | 3.05% | -13.3% | -29.6% | 4.05% | -16.3% |
| COc1ccc(N2C(=O)C3c4[nH]c5ccccc5c4C4CCC(C(C)(C)C)CC4C3C2=O)cc1OC (stereo unspecified) | 46.8% | 18.4% | 14.8% | -3.4% | 44.2% | 38.1% |
| COc1ccc2c(c1)c(=O)c1c(NCCCN(C)C)ccc3ncn2c31 | 34.6% | -5.35% | 15.8% | -1.7% | -9.6% | 9.3% |
| Cc1ccccc1NCC#N | -23.9% | -26% | -19.2% | -15.2% | 10% | -11.6% |
| CO[C@H](C)[C@@](O)(C(=O)OCC1=CCN2CCC[C@@H]12)C(C)C | -2.3% | -9.4% | 32.4% | 8.65% | 4.5% | 16.3% |
| O=c1[nH]cnc2c(COCCO)c[nH]c12 | -18.6% | 2.8% | -19.5% | -3.95% | -34.3% | -20.9% |
| COc1cc(/C(C#N)=C/c2ccccn2)c([N+](=O)[O-])cc1OC | -7.9% | -2% | 6% | -36.6% | 4.5% | -5.9% |
| O=C(COc1ccc(Cl)c(Cl)c1)NCc1ccc([N+](=O)[O-])cc1 | 0.35% | 28.2% | 20.9% | -10.7% | 27.8% | 22.9% |
| C[NH-].C[NH-].C[NH-].C[NH-].O=C(O)c1cc(C(=O)O)c(C(=O)O)cc1C(=O)O.[Pt+2].[Pt+2] | -6.25% | -2.6% | -2.05% | -36% | 0.55% | 13.3% |
| Clc1ccc2c(c1)C1Oc3ccc(Cl)cc3C(O2)O1 | -5.5% | -24.5% | 1% | -14.3% | -6.4% | -2.3% |
| S=C1N(/N=C/c2c3ccccc3cc3ccccc23)C(=Nc2ccccc2)C(=Nc2ccccc2)N1c1ccccc1 | 16.9% | -4.55% | -6.35% | 24.9% | 16.6% | -7.55% |
| COc1cc(CCCCC(=O)O)cc(Br)c1OC | -17.7% | -1.95% | 4.9% | -33.7% | 29.8% | -3.85% |
| CCOCNC(=O)Nc1ccccc1 | -5.4% | -15.6% | 7% | -37.5% | 0.35% | 3.9% |
| COC(=O)/C(C)=C/C=C/C(OC)C(OC(N)=O)/C(C)=C/C(C)C(O)C(CC(C)CC1=C(OC)C(=O)C=C(N)C1=O)OC (stereo unspecified) | 5.85% | 24.8% | 17% | 9.3% | 2.85% | 13.8% |
| Clc1ccc(CSc2nnc(SCc3ccc(Cl)cc3)c3[nH]cnc23)cc1 | 14.2% | 0.05% | 20.9% | 25.9% | -3.2% | -11.7% |
| O=C1NC(N2CCCCC2)=N/C1=C\c1cccs1 | 2.5% | 2.2% | -12.9% | 7.05% | -11.8% | -29.4% |
| O=[N+]([O-])c1ccc(CCCCCc2ccccc2)cc1 | -6.15% | -17.6% | 0.6% | -75.2% | 4.5% | -21.4% |
